Hit rate of the full screen: of about 16,000 compounds, about 5,800 (36%) were called active. Another 23% or so got no clear call; they are omitted. Some of the results follow. Unmarked numbers belong to inactive results. Calls follow the shape of the dose curve; as a rule, active = well fitted curve in the direction sought with a large enough effect; inconclusive = small, poorly fitted or top-dose-only effect, or effect the other way; inactive = no such curve, though single readings can be large or run the other way.

A word on the AC50: it is the midpoint of the concentration-response curve, whichever way the signal moves.
% is scaled to controls: 0 for no effect and ±100 for the full control effect.

The target in this test is Cytochrome P450 2C19 (Homo sapiens) (UniProt P33261). Description: Cytochrome panel assay with activity outcomes. As to conditions: recombinant CYP, pro-luciferin dealkylation, luminescence, p450-cyp2c19; series mostly up to 57.1 µM; activity, negative = inhibition: at the top concentration.
Cytochrome P450 2C19 (Homo sapiens), sequence (P33261 whole entry, looked up): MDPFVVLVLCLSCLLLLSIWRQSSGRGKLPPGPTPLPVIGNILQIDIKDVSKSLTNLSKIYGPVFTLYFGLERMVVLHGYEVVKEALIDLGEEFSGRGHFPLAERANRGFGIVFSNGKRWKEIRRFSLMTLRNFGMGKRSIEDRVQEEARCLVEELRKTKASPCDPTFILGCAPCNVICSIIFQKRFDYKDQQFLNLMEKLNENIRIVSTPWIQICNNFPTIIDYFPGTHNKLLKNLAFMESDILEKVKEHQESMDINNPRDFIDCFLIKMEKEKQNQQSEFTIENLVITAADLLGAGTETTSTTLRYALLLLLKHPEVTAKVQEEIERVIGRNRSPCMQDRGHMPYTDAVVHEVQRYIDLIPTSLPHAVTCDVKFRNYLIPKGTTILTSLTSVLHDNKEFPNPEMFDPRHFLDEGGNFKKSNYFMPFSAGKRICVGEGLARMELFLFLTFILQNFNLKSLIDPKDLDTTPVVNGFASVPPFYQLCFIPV
In the case of `CCCCOC(=O)c1ccc(O)cc1`, the AC50 is 6.31 µM (active).

Take `O=C(/C=C/c1cccc(Cl)c1)Nc1ccncc1`: the AC50 is 0.0708 µM (active).

Regarding `Cc1ccccc1-c1nc(-c2ccc(NC(=O)c3cccs3)cc2)no1`, the AC50 is 2.82 µM (active).

Regarding `C/C(=N\NC(=S)Nc1ccc(F)cc1)C1CC1`, the AC50 is 0.562 µM (active).

As to `N#C/C(=C\c1ccc(O)c(O)c1)C(=O)c1ccc(O)c(O)c1`, the “activity, negative = inhibition” value is 0.35%.

As for `O=C(O)COc1ccc(OCCNC[C@@H](O)COc2ccccc2)cc1`, the “activity, negative = inhibition” value is -33.9%.

For `CC1(C)OC[C@@H]2O[C@H](n3cnc4c(N)nc(Cl)nc43)[C@@H](OS(C)(=O)=O)[C@@H]2O1`, the activity, negative = inhibition was 8% [at 11.4 µM].

`CCN(CC)C(=O)CSc1nc2ccc(NC(=O)CSc3nnc(COc4ccccc4C)n3C)cc2s1`: the half-maximal activity concentration (AC50) is 2.82 µM (active).

In the case of `Cc1ccccc1OC/C(O)=C(\C#N)c1nc2ccccc2[nH]1`, the “activity, negative = inhibition” value was -17.2%.

For `O=c1c(-c2cc(F)cc(F)c2)nc2cnc(N3CCOCC3)nc2n1C[C@H]1CCCO1`, the “activity, negative = inhibition” value is 2.14%.

For the molecule `OCCSCc1cc(Cl)cc(Cl)c1O`, the “activity, negative = inhibition” value was -25.3% [at 11.4 µM].

Regarding `OC[C@H](S)CS`, the “activity, negative = inhibition” value is -35.3% [at 11.4 µM].

On to `O=C(NC1CCCCC1)C(c1cccs1)N(Cc1cccs1)C(=O)c1ccco1` (configuration not stated), for which the AC50 is 1.58 µM (active).

Turning to `Cc1cc(OCC(F)(F)C(F)(F)C(F)(F)C(F)(F)C(F)(F)C(F)F)nc(N)n1`, the AC50 is 3.16 µM (active).

On to `CN(C1CCCCC1)S(=O)(=O)c1ccc(NC(=S)NC(=O)c2cccs2)cc1`, for which the concentration at half-maximal activity (AC50) is 3.55 µM (active).

With `CN(C)CCCNc1c(C(=O)O)cnc2c1cnn2C`, the “activity, negative = inhibition” value was 12.7%.

As for `COc1cccc([C@H]2Oc3ccc(OC)cc3/C(=N\OC[C@@H](O)[C@@H]3O[C@@H]4OC(C)(C)O[C@@H]4[C@H]3O)[C@@H]2O)c1`, the activity, negative = inhibition was -33% [at 11.4 µM].

With `Cc1c(NC(=S)N/N=C/c2ccc(O)cc2)c(=O)n(-c2ccccc2)n1C`, the “activity, negative = inhibition” value was -16.2%.

Turning to `CCn1c(SCC(=O)OC)nc2sc3c(c2c1=O)CCC3`, the AC50 is 8.91 µM (active).

As to `Nc1nc(N)c(-c2cccc(C(F)(F)F)c2)c(Cc2cccc(C(F)(F)F)c2)n1`, the AC50 is 2.51 µM (active).

As for `Cc1nn(Cc2c(F)c(F)c(F)c(F)c2F)c(C)c1NC(=O)c1cccc(COc2ccc(Cl)cc2)c1`, the AC50 was 14.1 µM (active).

For the molecule `O=C(CN1CCCC1)N/N=C/c1ccc(-c2cccc(Cl)c2)o1`, the AC50 was 22.4 µM (active).

On to `C[C@@H](CC(=O)O)[C@@H](N)C(=O)O`, for which the “activity, negative = inhibition” value was -23%.

As to `CC(C)[C@H](NC(=O)OC(C)(C)C)[C@@H](O)CC(=O)C(C)(C)C`, the activity, negative = inhibition was -18.4% [at 11.4 µM].

Regarding `CCOC(=O)C1=C2SCC(=O)N2C(N)=C(C#N)C1`, the AC50 is 14.1 µM (active).

As to `COc1ccc(O[C@H]2C=C[C@@H](c3ccccc3)O[C@@H]2CO/N=C(\C)CCN2CCc3nc(-c4ccccc4)c(-c4ccccc4)cc3C2)cc1`, the concentration at half-maximal activity (AC50) is 0.251 µM (active).

For the molecule `CCC(C)n1c(NC(=O)c2ccccc2)c(C#N)c2nc3ccccc3nc21` (configuration not stated), the concentration at half-maximal activity (AC50) was 28.2 µM (active).

As to `CCOc1ccc(N2C(=O)/C(=C/c3cccs3)N(CC(=O)OC)C2=S)cc1`, the “activity, negative = inhibition” value is -17.3%.

In the case of `CCn1c(SCC(=O)N/N=C/C=C\c2ccccc2[N+](=O)[O-])nnc1-c1ccccc1`, the AC50 is 14.1 µM (active).

With `CCOc1cc(/C=C2\N=C(C)OC2=O)cc(Br)c1OCC(=O)OC`, the “activity, negative = inhibition” value is -28.7%.

On to `Nc1nc(SCC(=O)Nc2ccccc2Sc2ccc(Cl)cc2)n[nH]1`, for which the concentration at half-maximal activity (AC50) was 0.0631 µM (active).

As for `Nc1ccc(N(S(=O)(=O)c2ccccc2)S(=O)(=O)c2ccccc2)c(Cl)c1`, the AC50 was 0.158 µM (active).

As for `OCCNc1nc(SCc2ccccc2)nc2sc3c(c12)CCC3`, the concentration at half-maximal activity (AC50) is 2.82 µM (active).

In the case of `COc1ccc(C(=O)c2ccccc2)cc1Br`, the concentration at half-maximal activity (AC50) was 8.91 µM (active).

`O=C(OCC(=O)c1ccc([N+](=O)[O-])cc1)/C(=C\c1ccc(Cl)cc1)NC(=O)c1ccccc1`: the AC50 is 3.98 µM (active).

Turning to `COc1ccc(C(C(=O)NC2CCCC2)N(C(=O)c2snc(-c3ccc(F)cc3)c2N)c2ccc(F)cc2)cc1` (configuration not stated), the “activity, negative = inhibition” value is -24.1%.

`CNc1nc(-c2ccccc2C)nc2ccccc12`: the half-maximal activity concentration (AC50) is 10 µM (active).

As for `C[C@]1(O)CC[C@H]2[C@H]3CC=C4N5CCN=C5CC[C@@]4(C)[C@H]3CC[C@@]21C`, the activity, negative = inhibition is 14.3% [at 11.4 µM].

With `O=C(c1csnn1)N1CCC2(CC1)CCN(c1ccccn1)CC2`, the “activity, negative = inhibition” value is -38.4%.

`CC(=O)/C(=C\c1ccccc1F)C(=O)c1ccccc1`: the AC50 was 2 µM (active).

Take `Cc1ccc(S(=O)(=O)N[C@@H](CCc2ccccc2)CC(=O)C(C)(C)C)cc1`: the half-maximal activity concentration (AC50) was 1.58 µM (active).

For `CN1CCN(CC(=O)N2c3ccccc3Sc3cc4ccccc4cc32)CC1`, the activity, negative = inhibition is -1.84% [at 11.4 µM].

As for `O=C(c1cnccn1)N1CCC2(CC1)CN(c1ccncc1)C2`, the “activity, negative = inhibition” value is -38%.

Take `COc1ccc(NC(=O)N2CC3(CCN(S(=O)(=O)c4ccccc4)CC3)C2)cc1`: the “activity, negative = inhibition” value was -20.5%.

As for `Cn1c(=O)cc(OCC(=O)NCc2cccnc2)c2ccccc21`, the “activity, negative = inhibition” value was -27.8%.

For the molecule `CC(C)CO/N=C1/C[C@@H](O)[C@@H](O)[C@@H]2[C@@H]3C(=O)N(C[C@@H]4CCCO4)C(=O)[C@H]3CC[C@H]12`, the activity, negative = inhibition is 24.8% [at 11.4 µM].

As to `O=C1CCCC=C1[C@H](CCc1ccccc1)OC(=O)c1ccc(Br)cc1`, the AC50 was 1.58 µM (active).

For the origin of these results see PubChem BioAssay AID1851 (National Center for Advancing Translational Sciences (NCATS), 2009).
